# This is part of a sample that, as a whole, favours compounds with a hit. Of some 83,000 tested, about 20% had one in any assay.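 Single-dose data. Exposure time 48 hours. Values below 10 considered active.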 Unmarked numbers belong to inactive results. Active and inactive are the calls of the source.
# Legend:
# Test in all cases: NCI-60 one-dose screen, 48 h (100 = growth as untreated, 0 = no growth, -100 = all killed)
# Settings in all cases: 10 µM unless noted
# [1] = system: SK-MEL-2 melanoma
# [2] = system: EKVX NSCLC
# [3] = system: SN12C renal
# [4] = system: UO-31 renal
# [5] = system: ACHN renal
# [6] = system: CAKI-1 renal
# [7] = system: A498 renal
# [8] = system: CCRF-CEM leukemia
# [9] = system: MOLT-4 leukemia
# [10] = system: TK-10 renal
SMILES,growth [1],growth [2],growth [3],growth [4],growth [5],growth [6],growth [7],growth [8],growth [9],growth [10]
CNC(=O)NCC1OC(n2cnc3c(NC(=O)Nc4ccccc4)ncnc32)C2OC(C)(C)OC12 (centres undefined),104%,102%,94.7%,73.7%,105%,72.6%,87.2%,95.4%,103%,–
CN1C[C@@H](c2ccc(Cl)cc2)[C@]2(NC(=S)N(c3ccccc3)C2=O)[C@@]12C(=O)NC1C=CC(Br)=C[C@H]12 (some centres undefined),61.2%,71.1%,46.1%,40.4%,–,–,80.2%,30.5%,21.4%,–
COc1ccc(Cn2cnc3cc(C(=O)Nc4cccc5ccccc45)ccc32)c(OC)c1,44.4% [30 µM],37.9% [30 µM],7.29% [30 µM] (active),29.8% [30 µM],23.8% [30 µM],18% [30 µM],-13.9% [30 µM] (active),12.6% [30 µM],6.04% [30 µM] (active),–
CN(C)CCOC(=O)Nc1ccc(Cl)cc1,79.4%,101%,107%,71.2%,–,–,113%,80.5%,89.9%,95.1%
CCN(CC)CCOC(=O)N1c2ccccc2Sc2ccccc21,97.9%,106%,101%,87.9%,–,–,97.1%,69.1%,96.1%,88.2%
C[C@@H]1CC[C@@H]2[C@@H]1[C@H](OC(=O)c1ccc3ccccc3c1)[C@]1(C3CCCCC3)C[C@@H](OC(=O)CO)[C@@]2(C)O1,69.5%,62%,24%,–,7.83% (active),–,-85% (active),48.3%,–,79.2%
O=C(CC12CC3CC(CC(C3)C1)C2)NCCOCCOCCOCCNC(=O)c1cc2c(o1)C(=O)c1ccccc1C2=O,-27.6% (active),-27.1% (active),-90.7% (active),–,-22.4% (active),-27% (active),–,13%,7.19% (active),-3.88% (active)
Cc1ccc(NSc2ccccc2[N+](=O)[O-])cc1,23.5%,50.1%,40.3%,–,50.4%,34.2%,6.22% (active),12.4%,29.5%,51.7%
CCOc1cc(N)ccc1C(=O)NCCCN(CC)CC,102%,106%,98.5%,–,94.6%,95.2%,66.5%,-13.6% (active),26.3%,108%
O=C(c1ccccc1)c1ccc(Cl)c([N+](=O)[O-])c1,95.3%,–,97%,-87.9% (active),98.2%,-2.29% (active),57.1%,13.5%,11.9%,107%
COc1ccc(NC(=O)c2cccc(-c3cc(=O)c4c(O)c(OC)c(OC)cc4o3)c2)cc1,83.4%,–,84.3%,93.4%,83.6%,93.6%,83.8%,84%,103%,105%
CN1CCN(c2ccc3nc(/N=C/c4ccc5sc(-c6ccc([N+](=O)[O-])cc6)nc5c4)sc3c2)CC1,111%,97.7%,104%,–,–,108%,–,101%,108%,101%
COc1cc(NC(=O)c2cccc(-c3cc(=O)c4c(O)c(OC)c(OC)cc4o3)c2)cc(OC)c1OC,69.6%,–,63%,34.3%,16.3%,62.5%,80.1%,58.1%,72.8%,74.8%
CCCCn1c(=O)[nH]c(N)c(C(c2ccc(F)cc2)c2c(N)[nH]c(=O)n(CCCC)c2=O)c1=O,58.6%,69.3%,–,103%,92.7%,100%,90.1%,58%,29.8%,68.3%
Cc1c(C)c2c(c(C)c1NC(=O)/C=C\C(=O)O)CCC(C)(CCCC(C)CCCC(C)CCCC(C)C)O2 (centres undefined),27%,74.3%,50.6%,–,45.5%,46.8%,–,13.6%,33.9%,43.6%
Nc1c(C(=O)c2ccccc2)nnc2ncnn12,92%,–,101%,101%,122%,104%,71.2%,98.4%,95.8%,96%
Fc1ccc(Nc2nc3nonc3nc2Nc2ccc(F)cc2)cc1,-26.2% (active),–,12%,-6.75% (active),-15.9% (active),-8.48% (active),-41.1% (active),17.1%,-8.01% (active),-4.95% (active)
COc1ccc(-c2nnc(-c3ccc4c(c3)nc(-c3ccccc3)n4C3CCCCC3)o2)cc1,57.9%,73%,65.4%,–,60.5%,–,85.2%,35.4%,31.5%,68.9%
C#CC[C@H](N)C(=O)O,110% [20 µM],106% [20 µM],98.2% [20 µM],–,107% [20 µM],–,105% [20 µM],98.6% [20 µM],102% [20 µM],–
CS(=O)(=O)c1ccc(-c2[nH]c3ccc(F)cc3c2/C=N/O)cc1,94.9%,98.4%,99.1%,–,97%,81.4%,99.2%,92.9%,92.9%,99.4%
Cc1cc2c(F)c(Oc3ncnc(Nc4ccc(N5C[C@@H](C)N[C@@H](C)C5)cc4)c3C#N)cc(F)c2[nH]1,96.9%,78.7%,–,70%,-12.2% (active),40.3%,15.6%,7.66% (active),-15.9% (active),70.9%
Cc1ccc(S(=O)(=O)Nc2sccc2-c2nc(-c3ccccc3)no2)cc1,91.6%,94.2%,95.1%,–,89.9%,81.3%,96.3%,92.1%,98%,103%
NC(N)=N/N=C(/c1ccccc1)c1ccc(N)cc1,112%,88.2%,96.2%,–,107%,-0.33% (active),125%,124%,107%,135%
O=C1CSC(c2ccccc2)N1c1ccccc1 (centres undefined),74.4%,–,101%,85.7%,101%,102%,61.7%,97.1%,107%,110%
Fc1ccc(Nc2nc(Nc3ccc(-c4nc5ccccc5[nH]4)cc3)c3cn[nH]c3n2)cc1,92.8%,72.4%,–,79.8%,78.9%,–,101%,31.9%,21.6%,99.5%
COc1ccc(OC)c(Nc2nc3nonc3nc2Nc2cc(OC)ccc2OC)c1,64.5%,–,32.3%,10.8%,-33.4% (active),53%,60.7%,97.8%,88.8%,36.1%
CCOC(=O)c1sc2ccc(NCc3nc[nH]c3C)cc2c1NC(=O)c1cc(OC)c(OC)c(OC)c1,84.1%,–,87.5%,70.4%,65.1%,96%,101%,52.2%,88.2%,150%
Cc1cc(-c2ccccc2)cc(SC#N)[n+]1[O-],49.1%,26.2%,51.7%,–,–,–,67.7%,6.22% (active),10.1%,55.9%
O=C1CC(c2ccc3c(c2)OCO3)Nc2cc3c(cc21)OCO3 (centres undefined),11.7%,36.2%,22.7%,–,45.8%,43.4%,-17.4% (active),9.73% (active),26%,34.6%
Cc1nc(Nc2ccc(NC(=S)Nc3ccccc3)cc2)nc2nc(Nc3ccc(S(=O)(=O)O)cc3)[nH]c(=O)c12,104%,111%,109%,–,128%,82.5%,158%,84.5%,89.7%,125%

# — PubChem BioAssay (NCI)
